# Measurements: PubChem BioAssay
# The source made the active and inactive calls. Unless noted, the rule behind the calls is not given here.
# Legend:
# [1] = compound effects on lung adenocarcinoma cell viability – A549, calcein-AM fluorescence, 48 h, basal, profiling panel (AID 1162); conditions: higher = more signal; note: test concentration not given here
# [2] = compound effects on differentiated 3T3-L1 adipocyte viability – cell-based, 3T3-L1 adipocytes, calcein-AM fluorescence, 48 h, basal, profiling panel (AID 1163); conditions: 3T3-L1 adipocytes viability, higher = more signal; note: test concentration not given here
# [3] = compound effects on hepatocellular carcinoma cell viability – HepG2, calcein-AM fluorescence, 48 h, basal, profiling panel (AID 1164); conditions: higher = more signal; note: test concentration not given here
# [4] = compound effects on multiple myeloma cell viability – MM1S, calcein-AM fluorescence, 48 h, basal, profiling panel (AID 1165); conditions: higher = more signal; note: test concentration not given here
# [5] = calcein-AM signal in unstimulated myeloma cells – cell-based, calcein-AM fluorescence, 48 h, PK04 Diversity Set, profiling panel (AID 1166); conditions: RPMI8226 myeloma viability, higher = more signal;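 note: cells grown under basal conditions without added stimulus; test concentration not given here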
# [6] = JC-1 mitochondrial signal, unstimulated HepG2 cells – cell-based, JC-1 fluorescence, 24 h, 100 nL compound, profiling panel (AID 1167); conditions: HepG2 mitochondrial potential, higher = more signal; note: test concentration not given here
# [7] = JC-1 mitochondrial signal, unstimulated adipocytes – cell-based, JC-1 fluorescence, 3T3-L1 adipocytes, 24 h, 100 nL compound, profiling panel (AID 1168); conditions: JC-1 mitochondrial fluorescence, higher = more signal, called active from +8 up or from −8 down; note: test concentration not given here
# [8] = JC-1 mitochondrial signal, unstimulated myeloma cells – cell-based, JC-1 fluorescence, RPMI8226, 24 h, 100 nL compound, profiling panel (AID 1169); conditions: JC-1 mitochondrial potential fluorescence, higher = more signal; note: test concentration not given here
# [9] = JC-1 mitochondrial signal, unstimulated MM1S myeloma – cell-based, JC-1 fluorescence, 24 h, 100 nL compound, profiling panel (AID 1170); conditions: MM1S mitochondrial potential, higher = more signal; note: test concentration not given here
# [10] = resazurin metabolic signal in A549 cells – cell-based, resazurin fluorescence, 24 h, PK04 Diversity Set, profiling panel (AID 1171); conditions: A549 viability, higher = more signal, called active from +8 up or from −8 down; note: test concentration not given here
# [11] = resazurin metabolic signal in HepG2 cells – cell-based, resazurin fluorescence, 24 h, PK04 Diversity Set, profiling panel (AID 1172); conditions: HepG2 viability, higher = more signal; note: test concentration not given here
# [12] = budding yeast growth changes without added modifier – OD600, strain BY4716, 24 h, basal condition, primary screen (AID 1173); conditions: S. cerevisiae BY4716 growth, OD600, 24 h; higher = more signal, called active from +8 up or from −8 down
# [13] = viability profiling in MM1S myeloma cells – cell-based, resazurin fluorescence, basal, 24 h, PK04 Diversity Set, profiling panel (AID 1174); conditions: higher = more signal, called active from +8 up or from −8 down; note: test concentration not given here
# [14] = molecular target: Dihydroorotate dehydrogenase (quinone), mitochondrial (Plasmodium falciparum (isolate 3D7)) (UniProt Q08210); assay: inhibition of P. falciparum DHODH – biochemical, C-terminal His tag, absorbance 600 nm, primary screen (AID 1175); conditions: PfDHODH enzyme, DCIP absorbance 600 nm; higher = more signal, called active from +8 up or from −8 down;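 note: recombinant parasite enzyme with a five histidine tag at its C terminus; test concentration not given here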
# [15] = inhibition of PAO1 biofilm formation – strain PAO1, LB-PBS medium, absorbance 600 nm, primary screen (AID 1176); note: test concentration not given here; conditions: P. aeruginosa PAO1 growth/biofilm, A600, 12 h; higher = more signal
# [16] = growth modulation of vineyard yeast isolate – strain RM11-1a, OD600, basal, 24 h, primary screen (AID 1177);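 note: cultures grown under basal conditions with no added stressor; test concentration not given here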; conditions: S. cerevisiae RM11-1a growth, OD600, 24 h; higher = more signal, called active from +8 up or from −8 down
# [17] = growth of efflux-deficient E. coli DRC39 – strain DRC39, OD650, 24 h, E. coli filamentation inducers, primary screen (AID 1178);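 note: growth measured as culture turbidity by optical density at 650 nm; test concentration not given here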; conditions: E. coli DRC39 acrAB, higher = more signal, called active from +8 up or from −8 down
# [18] = growth of efflux-deficient E. coli DRC39 – strain DRC39, OD650, 48 h, E. coli filamentation inducers, primary screen (AID 1179);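 note: screen aims at cell division blockers that make cells filament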; conditions: E. coli DRC39 delta-acrAB growth, higher = more signal, called active from +8 up or from −8 down
# [19] = viability profiling in RPMI8226 myeloma cells – cell-based, resazurin fluorescence, basal, 24 h, PK04 Diversity Set, profiling panel (AID 1180); conditions: higher = more signal;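 note: RPMI8826 multiple myeloma cell line at 5000 cells per well; test concentration not given here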
# [20] = molecular target: E3 ubiquitin-protein ligase XIAP (Homo sapiens) (UniProt P98170); assay: small molecules binding XIAP protein – biophysical, small-molecule microarray, fluorescence 635 nm, primary screen (AID 1181); conditions: higher = more signal;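 note: score merges 667 nm emission and signal to noise over triplicate slides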
# Chain of E3 ubiquitin-protein ligase XIAP (Homo sapiens) (P98170 whole entry, looked up): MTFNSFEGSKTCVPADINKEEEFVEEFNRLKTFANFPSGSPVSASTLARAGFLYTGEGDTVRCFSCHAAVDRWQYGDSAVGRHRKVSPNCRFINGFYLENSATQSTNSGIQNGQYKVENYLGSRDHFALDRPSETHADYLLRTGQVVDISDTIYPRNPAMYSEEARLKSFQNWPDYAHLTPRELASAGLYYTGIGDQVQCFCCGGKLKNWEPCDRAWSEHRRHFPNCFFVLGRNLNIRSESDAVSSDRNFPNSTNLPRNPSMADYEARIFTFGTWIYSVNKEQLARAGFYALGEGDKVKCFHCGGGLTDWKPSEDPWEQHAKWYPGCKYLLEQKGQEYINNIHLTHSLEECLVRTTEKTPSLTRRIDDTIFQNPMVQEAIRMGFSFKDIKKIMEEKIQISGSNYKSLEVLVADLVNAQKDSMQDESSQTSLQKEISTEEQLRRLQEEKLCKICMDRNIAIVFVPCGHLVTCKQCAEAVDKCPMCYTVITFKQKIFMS
# Chain of Dihydroorotate dehydrogenase (quinone), mitochondrial (Plasmodium falciparum (isolate 3D7)) (Q08210 whole entry, looked up): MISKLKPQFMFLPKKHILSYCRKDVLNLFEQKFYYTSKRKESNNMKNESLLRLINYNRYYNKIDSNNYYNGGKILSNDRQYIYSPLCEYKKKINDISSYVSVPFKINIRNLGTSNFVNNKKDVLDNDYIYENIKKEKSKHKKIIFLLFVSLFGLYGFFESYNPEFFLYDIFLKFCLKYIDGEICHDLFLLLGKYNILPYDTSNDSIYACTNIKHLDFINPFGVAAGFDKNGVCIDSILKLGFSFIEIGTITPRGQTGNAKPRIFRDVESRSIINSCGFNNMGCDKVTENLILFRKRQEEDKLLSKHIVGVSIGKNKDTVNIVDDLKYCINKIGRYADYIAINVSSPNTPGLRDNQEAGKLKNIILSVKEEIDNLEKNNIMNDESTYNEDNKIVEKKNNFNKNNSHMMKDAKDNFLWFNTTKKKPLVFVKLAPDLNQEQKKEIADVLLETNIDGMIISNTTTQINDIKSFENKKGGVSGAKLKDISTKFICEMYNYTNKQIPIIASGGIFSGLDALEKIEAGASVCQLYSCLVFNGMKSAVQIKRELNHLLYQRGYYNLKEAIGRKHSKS
structure (smiles),measurement,setting,value
CC(CCN1CCc2nc(-c3ccccc3)c(-c3ccccc3)cc2C1)=NO[C@@H](C)c1cc(-c2c(C)cc(C)cc2C)no1,z-score,[1],-0.826
same,z-score,[2],0.998
same,z-score,[3],0.321
same,z-score,[4],-0.494
same,z-score,[5],-1.25
same,z-score,[6],2.47
same,z-score,[7],-1.15 (inactive)
same,z-score,[8],-0.535
same,z-score,[9],-1.62
same,z-score,[10],0.235 (inactive)
same,z-score,[11],-0.377
same,z-score,[12],-1.7 (inactive)
same,z-score,[13],0.553 (inactive)
same,composite z-score,[14],-2.15 (inactive)
same,z-score,[15],-0.634 (inactive)
same,z-score,[16],-0.482 (inactive)
same,z-score,[17],-1.04 (inactive)
same,z-score,[18],-1.01 (inactive)
same,z-score,[19],0.812
same,composite z-score,[20],-0.209
COc1ccc(COC(=O)NN=C2C[C@@H](O)[C@@H](O)[C@@H]3[C@@H]4C(=O)N(C5CCCCC5)C(=O)[C@@H]4CC[C@@H]23)cc1,z-score,[1],0.0391
same,z-score,[2],1.11
same,z-score,[3],0.494
same,z-score,[4],0.419
same,z-score,[5],0.3
same,z-score,[6],-0.0284
same,z-score,[7],-0.297 (inactive)
same,z-score,[8],-0.375
same,z-score,[9],-0.269
same,z-score,[10],-0.533 (inactive)
same,z-score,[11],-0.578
same,z-score,[12],-1.29 (inactive)
same,z-score,[13],-0.489 (inactive)
same,composite z-score,[14],-1.39 (inactive)
same,z-score,[15],-0.118 (inactive)
same,z-score,[16],-0.286 (inactive)
same,z-score,[17],-0.697 (inactive)
same,z-score,[18],-0.437 (inactive)
same,z-score,[19],-0.481
same,composite z-score,[20],0.0225
CCOC(=O)CCN1C(=O)[C@H]2[C@@H]3C(=CC[C@H]2C1=O)C(=O)[C@H]1O[C@H]1[C@H]3O,z-score,[1],0.762
same,z-score,[2],0.453
same,z-score,[3],-0.564
same,z-score,[4],-3.19
same,z-score,[5],-3.72
same,z-score,[6],-1.23
same,z-score,[7],0.501 (inactive)
same,z-score,[8],-1.1
same,z-score,[9],-2.74
same,z-score,[10],-0.899 (inactive)
same,z-score,[11],-0.423
same,z-score,[12],-0.894 (inactive)
same,z-score,[13],-5.48 (inactive)
same,composite z-score,[14],-0.369 (inactive)
same,z-score,[15],0.0335 (inactive)
same,z-score,[16],-0.548 (inactive)
same,z-score,[17],-0.254 (inactive)
same,z-score,[18],0.322 (inactive)
same,z-score,[19],-2.2
same,composite z-score,[20],-0.0812
CC=CC1=C(CO)[C@H](O)[C@H]2O[C@H]2[C@@H]1O,z-score,[1],-0.37
same,z-score,[2],0.309
same,z-score,[3],0.366
same,z-score,[4],-0.948
same,z-score,[5],-0.671
same,z-score,[6],-0.206
same,z-score,[7],0.00909 (inactive)
same,z-score,[8],-0.225
same,z-score,[9],-0.244
same,z-score,[10],-0.337 (inactive)
same,z-score,[11],-0.504
same,z-score,[12],-0.299 (inactive)
same,z-score,[13],0.133 (inactive)
same,composite z-score,[14],0.781 (inactive)
same,z-score,[15],-0.102 (inactive)
same,z-score,[16],0.39 (inactive)
same,z-score,[17],0.615 (inactive)
same,z-score,[18],-0.442 (inactive)
same,z-score,[19],0.694
same,composite z-score,[20],-0.204
